Data: article PMC4336329 (PLoS ONE, 2015)
Screen size: about 310,000 compounds; about 14,000 (4.5%) showed an effect of 50% or more. Effects have a minus sign here. The list comes from a sample in which strong results are over-represented; it also holds similar structures and randomly drawn compounds.

Molecular target: human ether-à-go-go-related gene (hERG) potassium channel (human, UniProt Q12809)
Test: primary screen, population patch clamp on CHO cells stably expressing hERG; higher = less effect of the substance
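Note: peak tail current of the secondary pulse compared with the same well before compound.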

Sequence of human ether-à-go-go-related gene (hERG) potassium channel (Q12809 whole entry, looked up): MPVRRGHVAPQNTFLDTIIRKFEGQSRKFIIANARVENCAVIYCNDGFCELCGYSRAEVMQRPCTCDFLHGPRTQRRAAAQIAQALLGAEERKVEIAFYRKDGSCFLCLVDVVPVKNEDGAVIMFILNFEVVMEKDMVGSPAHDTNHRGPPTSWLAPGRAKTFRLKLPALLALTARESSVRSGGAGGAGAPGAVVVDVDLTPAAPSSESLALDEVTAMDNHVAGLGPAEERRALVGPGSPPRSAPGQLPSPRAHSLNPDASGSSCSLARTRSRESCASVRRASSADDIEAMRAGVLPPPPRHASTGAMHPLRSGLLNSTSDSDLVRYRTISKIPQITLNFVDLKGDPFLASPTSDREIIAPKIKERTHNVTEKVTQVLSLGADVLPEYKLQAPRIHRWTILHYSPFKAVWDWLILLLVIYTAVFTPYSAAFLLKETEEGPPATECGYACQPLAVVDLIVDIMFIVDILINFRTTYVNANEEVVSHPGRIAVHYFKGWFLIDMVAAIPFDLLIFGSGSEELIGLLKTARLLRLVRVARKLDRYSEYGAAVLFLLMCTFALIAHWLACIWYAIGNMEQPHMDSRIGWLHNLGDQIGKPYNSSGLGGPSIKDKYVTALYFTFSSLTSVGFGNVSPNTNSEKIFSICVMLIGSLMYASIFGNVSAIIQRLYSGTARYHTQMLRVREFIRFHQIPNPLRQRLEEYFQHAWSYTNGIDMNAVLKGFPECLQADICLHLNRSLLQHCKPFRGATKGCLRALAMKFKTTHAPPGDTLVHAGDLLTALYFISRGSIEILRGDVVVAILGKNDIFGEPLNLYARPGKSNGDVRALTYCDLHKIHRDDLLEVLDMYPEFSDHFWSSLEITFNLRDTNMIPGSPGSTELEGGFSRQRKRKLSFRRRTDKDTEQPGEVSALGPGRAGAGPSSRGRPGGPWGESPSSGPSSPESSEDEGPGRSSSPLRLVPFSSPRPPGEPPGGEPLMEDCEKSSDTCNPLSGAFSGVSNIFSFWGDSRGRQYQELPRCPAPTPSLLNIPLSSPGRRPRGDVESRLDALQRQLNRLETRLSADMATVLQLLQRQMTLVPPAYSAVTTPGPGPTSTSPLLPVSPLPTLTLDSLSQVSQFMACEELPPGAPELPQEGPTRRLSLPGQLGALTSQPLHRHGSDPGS

Row | Structure (SMILES) | hERG current change (%, negative = inhibition) at 10uM [%]
1 | CCOc1ccc(Br)cc1CNCc1cccnc1 | -10.2
2 | CC1CCCCN1CCn1c(=S)[nH]c2cc3c(cc2c1=O)OCO3 (stereo not drawn) | -29
3 | CN1CCN(c2ccc([N+](=O)[O-])cc2C(=O)c2ccccc2)CC1 | -54.2
4 | CC1CCC/C(=C\Nc2ccc(O)cc2)C1=O (stereo not drawn) | -0.0111
5 | CCOC(=O)C1(CCOc2ccccc2)CCN(Cc2ccc(OC)cc2)CC1 | -75.1
6 | COc1ccccc1/C=C/CN1CCC(n2nccc2NC(=O)CCc2ccccc2)CC1 | -86.1
7 | COc1ccc(C(=S)N2CCN(C)CC2)cc1 | -22.8
8 | Cc1ccc(NC(=O)C2CCC(=O)N2C(=O)OCc2ccccc2)cc1 (stereo not drawn) | -23.5
9 | CCCCN(C)C(=O)c1nc2ccccn2c1CNCCCn1nnc2ccccc21 | -38
10 | CCC(C)[C@H](NC(=O)NCc1ccccc1Cl)C(=O)OC (stereo partly drawn) | 12
11 | CC(=O)Nc1ccc(Nc2ccc3c4c(cc(=O)n3C)-c3ccccc3C(=O)c24)cc1 | 9.74
12 | c1ccc(-c2noc(-c3ccccc3-c3ccccc3)n2)cc1 | 5.26
13 | COc1ccc(CCNC(=O)c2nonc2N)cc1 | -15.8
14 | Cc1ccc(CNC(=O)CCn2nc(-c3ccc(Cl)cc3)ccc2=O)cc1 | -35.3
15 | O=C1NC2(CCCCCC2)C(=O)N1Cc1ccc(Br)cc1 | 4.06
16 | CCc1noc(C)c1C(=O)N(CCCOC)c1c(N)n(Cc2ccccc2)c(=O)[nH]c1=O | 27.3
17 | CCN1CCCC1CNC(=O)c1cc(OC)c(OC)c(OC)c1 (stereo not drawn) | 12.8
18 | Cc1ccn2c(NC(=O)c3cccs3)c(-c3ccccc3)nc2c1 | -0.701
19 | CCOc1cc(CN2CCC(n3nccc3NC(=O)C3CC3)CC2)ccc1O | -22
20 | Cc1ccccc1NC(=O)CSc1nnc(Cc2cccn2C)n1-c1ccc(F)cc1 | -0.084
21 | C=CCn1c(SCCN2CCCCC2)nc2c1c(=O)[nH]c(=O)n2C | -47.3
22 | COc1ccc(/C=N/Nc2cc(N(C)C)nc(N(C)C)n2)cc1 | -28.5
23 | CCOc1ccccc1NC(=O)c1cc(SC)ccc1Cl | 50.4

Row | Structure (SMILES) | hERG current change (%, negative = inhibition) at 10uM [%]
24 | O=C(Nc1ccnn1C1CCN(Cc2ccc(C#CCCO)cc2)CC1)c1cccc(F)c1 | -77.3
25 | CNC(=O)COC(=O)c1ccc(NC(=O)CC#N)cc1 | 11.9
26 | COc1ccc(C(=O)N/C(=C/c2cccnc2)C(=O)N2CCN(C)CC2)cc1OC | 11.4
27 | CC1(C)N([O-])C(c2ccccc2)=C[N+](=O)C1(C)C | 1.38
28 | CC1CN(c2ccnc3cc(Cl)ccc23)CC(C)O1 (stereo not drawn) | -39.7
29 | CC1(C)Cc2nc(N3CCOCC3)c(C#N)cc2CO1 | 7.25
30 | CCN(c1ccccc1)P(=O)(Nc1ccccc1)Nc1ccccc1 | 0.944
31 | COc1ccc(CCn2c(=O)[nH]c3cc(C(=O)NCCN4CCOCC4)ccc3c2=O)cc1OC | 0.353
32 | N#C/C(=C/c1ccc(F)cc1)S(=O)(=O)c1ccccc1 | 21.3
33 | O=C(NCc1ccccn1)C(=O)NCC1OCCN1S(=O)(=O)c1ccc(F)cc1 (stereo not drawn) | 11.7
34 | O=C(NCCS(=O)(=O)N1CCN(c2cccc(Cl)c2)CC1)C1CCCC1 | -79
35 | Cc1ccc(S(=O)(=O)Nc2ccc(N3CCOCC3)cc2)cc1C | 2.95
36 | CCN(Cc1cccc(OC)c1)CC1CCCN(CCc2cccc(OC)c2)C1 (stereo not drawn) | -47.3
37 | CCOC(=O)c1cccc(Nc2ncnc3ccccc23)c1.Cl | -24.9
38 | O=C(C1CC1)N1CCN(c2ccnc3cc(Cl)ccc23)CC1 | -73.6
39 | Cn1c(CCN2CCCCC2)nc2cc(NS(=O)(=O)c3ccc(F)cc3)ccc21 | -67.6
40 | COCCCN1C(=O)C(O)=C(C(C)=O)C1c1cccc(F)c1 (stereo not drawn) | 7.18
41 | COc1ccc(Cl)cc1C(=O)NC(=S)Nc1ccccc1N1CCOCC1 | 10.2
42 | Cn1c(CN2CCCC2)nc2cc(NC(=O)C3CCCCC3)ccc21 | -4.77
43 | O=C(Cn1ccc(NC(=O)OCc2ccccc2)nc1=O)NCCCn1ccnc1 | 6.72
44 | c1ccc2c(c1)c1cccc3ccc4cccc2c4c31 | 16.4
45 | Cc1ccc(C(c2nnnn2CC2CCCO2)N2CCN(Cc3ccccc3)CC2)cc1 (stereo not drawn) | -74.9
